Source: publication PMC8384837, “Expanding the binding specificity for RNA recognition by a PUF domain”

Key:
Experiment in all cases: yeast three-hybrid, YBZ-1, SC-Leu-His + 0.5 mM 3-AT, 4 days
Conditions in all cases: tags: N-Gal4 AD-HA kept; label: inside an RPR1-promoter hybrid RNA with tandem MS2 sites; ssRNA
PUM1 PUF domain R3-RIA = PUM1 PUF domain R3-RIA (Homo sapiens, UniProt Q14671 828-1176, C935R;R936I;Q939A)
In short: (§1)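 Sequencing with Illumina followed PCR amplification of the repeat regions from transformants grown four days on SC-Leu (input) or SC-Leu-His + 0.5 mM 3-AT (selection). The transformants were strain YBZ-1 with a LexA–MS2 coat fusion and a HIS3 reporter, carrying Pumilio-1 PUF domain libraries and matching RNA elements. The interaction score is the log change in variant frequency from input to selection, computed in log2 with a pseudocount of 1 for absent variants.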

PUM1 PUF domain R3-IWR = PUM1 PUF domain R3-IWR (Homo sapiens, UniProt Q14671 828-1176, C935I;R936W;Q939R)
In short: as §1

PUM1 PUF domain R3-KHV = PUM1 PUF domain R3-KHV (Homo sapiens, UniProt Q14671 828-1176, C935K;R936H;Q939V)
In short: as §1

PUM1 PUF domain R3-ARG = PUM1 PUF domain R3-ARG (Homo sapiens, UniProt Q14671 828-1176, C935A;Q939G)
In short: as §1

PUM1 PUF domain R5-RRT = PUM1 PUF domain R5-RRT (Homo sapiens, UniProt Q14671 828-1176, C1007R;Q1011T)
In short: as §1

PUM1 PUF domain R5-RFG = PUM1 PUF domain R5-RFG (Homo sapiens, UniProt Q14671 828-1176, C1007R;R1008F;Q1011G)
In short: as §1

PUM1 PUF domain R8-KHN = PUM1 PUF domain R8-KHN (Homo sapiens, UniProt Q14671 828-1176, N1122K;Y1123H;Q1126N)
In short: as §1

PUM1 PUF domain R4-DYV = PUM1 PUF domain R4-DYV (Homo sapiens, UniProt Q14671 828-1176, N971D;H972Y;Q975V)
In short: as §1

PUM1 PUF domain R5-RFA = PUM1 PUF domain R5-RFA (Homo sapiens, UniProt Q14671 828-1176, C1007R;R1008F;Q1011A)
In short: as §1

PUM1 PUF domain R8-KYC = PUM1 PUF domain R8-KYC (Homo sapiens, UniProt Q14671 828-1176, N1122K;Q1126C)
In short: as §1

PUM1 PUF domain R4-PFD = PUM1 PUF domain R4-PFD (Homo sapiens, UniProt Q14671 828-1176, N971P;H972F;Q975D)
In short: as §1

PUM1 PUF domain R8-PWS = PUM1 PUF domain R8-PWS (Homo sapiens, UniProt Q14671 828-1176, N1122P;Y1123W;Q1126S)
In short: as §1

PUM1 PUF domain R8-KYQ = PUM1 PUF domain R8-KYQ (Homo sapiens, UniProt Q14671 828-1176, N1122K)
In short: as §1

PUM1 PUF domain R5-RAS = PUM1 PUF domain R5-RAS (Homo sapiens, UniProt Q14671 828-1176, C1007R;R1008A;Q1011S)
In short: as §1

PUM1 PUF domain R2-RQC = PUM1 PUF domain R2-RQC (Homo sapiens, UniProt Q14671 828-1176, N899R;Y900Q;Q903C)
In short: as §1

PUM1 PUF domain R1-KKS = PUM1 PUF domain R1-KKS (Homo sapiens, UniProt Q14671 828-1176, S863K;R864K;Q867S)
In short: as §1

PUM1 PUF domain R5-KAN = PUM1 PUF domain R5-KAN (Homo sapiens, UniProt Q14671 828-1176, C1007K;R1008A;Q1011N)
In short: as §1

PUM1 PUF domain R5-QKN = PUM1 PUF domain R5-QKN (Homo sapiens, UniProt Q14671 828-1176, C1007Q;R1008K;Q1011N)
In short: as §1

PUM1 PUF domain R8-NWF = PUM1 PUF domain R8-NWF (Homo sapiens, UniProt Q14671 828-1176, Y1123W;Q1126F)
In short: as §1

PUM1 PUF domain R8-SYK = PUM1 PUF domain R8-SYK (Homo sapiens, UniProt Q14671 828-1176, N1122S;Q1126K)
In short: as §1

PUM1 PUF domain R3-IWR, sequence (Q14671 828-1176 C935I/R936W/Q939R): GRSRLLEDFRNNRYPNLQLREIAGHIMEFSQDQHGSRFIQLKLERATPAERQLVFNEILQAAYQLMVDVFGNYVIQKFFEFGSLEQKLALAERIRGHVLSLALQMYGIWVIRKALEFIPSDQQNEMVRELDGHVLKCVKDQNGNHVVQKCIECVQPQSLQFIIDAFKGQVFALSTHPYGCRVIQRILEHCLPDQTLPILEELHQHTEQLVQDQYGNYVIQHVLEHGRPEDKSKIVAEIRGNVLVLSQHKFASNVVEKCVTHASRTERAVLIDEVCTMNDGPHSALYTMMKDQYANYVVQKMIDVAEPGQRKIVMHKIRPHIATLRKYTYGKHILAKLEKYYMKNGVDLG
PUM1 PUF domain R5-RFG, sequence (Q14671 828-1176 C1007R/R1008F/Q1011G): as the sequence (Q14671 828-1176 C935I/R936W/Q939R) above, with I108C, W109R, R112Q, C180R, R181F, Q184G counted along it
PUM1 PUF domain R5-RRT, sequence (Q14671 828-1176 C1007R/Q1011T): as the sequence (Q14671 828-1176 C935I/R936W/Q939R) above, with I108C, W109R, R112Q, C180R, Q184T counted along it
PUM1 PUF domain R4-PFD, sequence (Q14671 828-1176 N971P/H972F/Q975D): as the sequence (Q14671 828-1176 C935I/R936W/Q939R) above, with I108C, W109R, R112Q, N144P, H145F, Q148D counted along it
PUM1 PUF domain R8-KHN, sequence (Q14671 828-1176 N1122K/Y1123H/Q1126N): as the sequence (Q14671 828-1176 C935I/R936W/Q939R) above, with I108C, W109R, R112Q, N295K, Y296H, Q299N counted along it
PUM1 PUF domain R4-DYV, sequence (Q14671 828-1176 N971D/H972Y/Q975V): as the sequence (Q14671 828-1176 C935I/R936W/Q939R) above, with I108C, W109R, R112Q, N144D, H145Y, Q148V counted along it
PUM1 PUF domain R5-RFA, sequence (Q14671 828-1176 C1007R/R1008F/Q1011A): as the sequence (Q14671 828-1176 C935I/R936W/Q939R) above, with I108C, W109R, R112Q, C180R, R181F, Q184A counted along it
PUM1 PUF domain R5-RAS, sequence (Q14671 828-1176 C1007R/R1008A/Q1011S): as the sequence (Q14671 828-1176 C935I/R936W/Q939R) above, with I108C, W109R, R112Q, C180R, R181A, Q184S counted along it
PUM1 PUF domain R8-KYC, sequence (Q14671 828-1176 N1122K/Q1126C): as the sequence (Q14671 828-1176 C935I/R936W/Q939R) above, with I108C, W109R, R112Q, N295K, Q299C counted along it
PUM1 PUF domain R3-ARG, sequence (Q14671 828-1176 C935A/Q939G): as the sequence (Q14671 828-1176 C935I/R936W/Q939R) above, with I108A, W109R, R112G counted along it
PUM1 PUF domain R8-KYQ, sequence (Q14671 828-1176 N1122K): as the sequence (Q14671 828-1176 C935I/R936W/Q939R) above, with I108C, W109R, R112Q, N295K counted along it
PUM1 PUF domain R5-KAN, sequence (Q14671 828-1176 C1007K/R1008A/Q1011N): as the sequence (Q14671 828-1176 C935I/R936W/Q939R) above, with I108C, W109R, R112Q, C180K, R181A, Q184N counted along it
PUM1 PUF domain R2-RQC, sequence (Q14671 828-1176 N899R/Y900Q/Q903C): as the sequence (Q14671 828-1176 C935I/R936W/Q939R) above, with N72R, Y73Q, Q76C, I108C, W109R, R112Q counted along it
PUM1 PUF domain R5-QKN, sequence (Q14671 828-1176 C1007Q/R1008K/Q1011N): as the sequence (Q14671 828-1176 C935I/R936W/Q939R) above, with I108C, W109R, R112Q, C180Q, R181K, Q184N counted along it
PUM1 PUF domain R8-SYK, sequence (Q14671 828-1176 N1122S/Q1126K): as the sequence (Q14671 828-1176 C935I/R936W/Q939R) above, with I108C, W109R, R112Q, N295S, Q299K counted along it
PUM1 PUF domain R8-NWF, sequence (Q14671 828-1176 Y1123W/Q1126F): as the sequence (Q14671 828-1176 C935I/R936W/Q939R) above, with I108C, W109R, R112Q, Y296W, Q299F counted along it
PUM1 PUF domain R3-RIA, sequence (Q14671 828-1176 C935R/R936I/Q939A): as the sequence (Q14671 828-1176 C935I/R936W/Q939R) above, with I108R, W109I, R112A counted along it
PUM1 PUF domain R8-PWS, sequence (Q14671 828-1176 N1122P/Y1123W/Q1126S): as the sequence (Q14671 828-1176 C935I/R936W/Q939R) above, with I108C, W109R, R112Q, N295P, Y296W, Q299S counted along it
PUM1 PUF domain R1-KKS, sequence (Q14671 828-1176 S863K/R864K/Q867S): as the sequence (Q14671 828-1176 C935I/R936W/Q939R) above, with S36K, R37K, Q40S, I108C, W109R, R112Q counted along it
PUM1 PUF domain R3-KHV, sequence (Q14671 828-1176 C935K/R936H/Q939V): as the sequence (Q14671 828-1176 C935I/R936W/Q939R) above, with I108K, W109H, R112V counted along it

For “GGCUAGAACUAGUGGAUCCCCCGGCGCCCGGCGGCUCGAGCCCGGGUAAGUGUAAUUAGUCUGCAUGCCGCCGGGCGCCAUGCCUGCAGGUCGACUCUAGAAAACAUG”, the binding signal (PUM1 PUF domain R3-RIA) was 3.43 log2 enrichment (interaction score), the binding signal (PUM1 PUF domain R3-IWR) was 3.7 log2 enrichment (interaction score) and the binding signal (PUM1 PUF domain R3-KHV) was 2.96 log2 enrichment (interaction score). The binding signal (PUM1 PUF domain R3-ARG) was 0.5 log2 enrichment (interaction score).
With “GGCUAGAACUAGUGGAUCCCCCGGCGCCCGGCGGCUCGAGCCCGGGUAAGUGUGAAUAGUCUGCAUGCCGCCGGGCGCCAUGCCUGCAGGUCGACUCUAGAAAACAUG” the binding signal (PUM1 PUF domain R5-RRT) was 1.02 log2 enrichment (interaction score) and the binding signal (PUM1 PUF domain R5-RFG) was 2.66 log2 enrichment (interaction score).
For “GGCUAGAACUAGUGGAUCCCCCGGCGCCCGGCGGCUCGAGCCCGGGUAAGUGUAAAUAGUCUGCAUGCCGCCGGGCGCCAUGCCUGCAGGUCGACUCUAGAAAACAUG”, the binding signal (PUM1 PUF domain R8-KHN) was 2.21 log2 enrichment (interaction score), the binding signal (PUM1 PUF domain R5-RRT) was 0.94 log2 enrichment (interaction score) and the binding signal (PUM1 PUF domain R3-IWR) was 3.61 log2 enrichment (interaction score). The binding signal (PUM1 PUF domain R3-ARG) was 3.94 log2 enrichment (interaction score), the binding signal (PUM1 PUF domain R4-DYV) was 5.94 log2 enrichment (interaction score) and the binding signal (PUM1 PUF domain R5-RFA) was 2.39 log2 enrichment (interaction score). The binding signal (PUM1 PUF domain R8-KYC) was 2.79 log2 enrichment (interaction score), the binding signal (PUM1 PUF domain R4-PFD) was 3.55 log2 enrichment (interaction score) and the binding signal (PUM1 PUF domain R8-PWS) was 2.42 log2 enrichment (interaction score). For the same sequence, the binding signal (PUM1 PUF domain R8-KYQ) was 5.9 log2 enrichment (interaction score) and the binding signal (PUM1 PUF domain R5-RFG) was 3.09 log2 enrichment (interaction score).
With “GGCUAGAACUAGUGGAUCCCCCGGCGCCCGGCGGCUCGAGCCCGGGUAAGUGUUAAUAGUCUGCAUGCCGCCGGGCGCCAUGCCUGCAGGUCGACUCUAGAAAACAUG” the binding signal (PUM1 PUF domain R5-RAS) was 3.24 log2 enrichment (interaction score), the binding signal (PUM1 PUF domain R5-RFA) was 4.55 log2 enrichment (interaction score) and the binding signal (PUM1 PUF domain R5-RFG) was 5.49 log2 enrichment (interaction score).
“GGCUAGAACUAGUGGAUCCCCCGGCGCCCGGCGGCUCGAGCCCGGGUAAGUGUAAGUAGUCUGCAUGCCGCCGGGCGCCAUGCCUGCAGGUCGACUCUAGAAAACAUG” was tested, and the binding signal (PUM1 PUF domain R3-IWR) was 4.57 log2 enrichment (interaction score).
With “GGCUAGAACUAGUGGAUCCCCCGGCGCCCGGCGGCUCGAGCCCGGGUAAGUGUAAAGAGUCUGCAUGCCGCCGGGCGCCAUGCCUGCAGGUCGACUCUAGAAAACAUG” the binding signal (PUM1 PUF domain R2-RQC) was 4.25 log2 enrichment (interaction score).
“GGCUAGAACUAGUGGAUCCCCCGGCGCCCGGCGGCUCGAGCCCGGGUAAGUGUAUAUAGUCUGCAUGCCGCCGGGCGCCAUGCCUGCAGGUCGACUCUAGAAAACAUG” was tested, and the binding signal (PUM1 PUF domain R4-DYV) was 6.86 log2 enrichment (interaction score) and the binding signal (PUM1 PUF domain R4-PFD) was 5.34 log2 enrichment (interaction score).
“GGCUAGAACUAGUGGAUCCCCCGGCGCCCGGCGGCUCGAGCCCGGGUAAGUGUAAAUUGUCUGCAUGCCGCCGGGCGCCAUGCCUGCAGGUCGACUCUAGAAAACAUG” was tested, and the binding signal (PUM1 PUF domain R1-KKS) was 5.1 log2 enrichment (interaction score).
For “GGCUAGAACUAGUGGAUCCCCCGGCGCCCGGCGGCUCGAGCCCGGGUAAGUGUCAAUAGUCUGCAUGCCGCCGGGCGCCAUGCCUGCAGGUCGACUCUAGAAAACAUG”, the binding signal (PUM1 PUF domain R5-KAN) was 5.42 log2 enrichment (interaction score), the binding signal (PUM1 PUF domain R5-RAS) was 3.03 log2 enrichment (interaction score) and the binding signal (PUM1 PUF domain R5-RRT) was 4.59 log2 enrichment (interaction score). For the same sequence, the binding signal (PUM1 PUF domain R5-QKN) was 2.32 log2 enrichment (interaction score), the binding signal (PUM1 PUF domain R5-RFA) was 5.36 log2 enrichment (interaction score) and the binding signal (PUM1 PUF domain R5-RFG) was 5.07 log2 enrichment (interaction score).
“GGCUAGAACUAGUGGAUCCCCCGGCGCCCGGCGGCUCGAGCCCGGGUAAGCGUAAAUAGUCUGCAUGCCGCCGGGCGCCAUGCCUGCAGGUCGACUCUAGAAAACAUG” was tested, and the binding signal (PUM1 PUF domain R8-NWF) was 2.16 log2 enrichment (interaction score), the binding signal (PUM1 PUF domain R8-SYK) was 4.29 log2 enrichment (interaction score) and the binding signal (PUM1 PUF domain R8-KHN) was 5.43 log2 enrichment (interaction score). The binding signal (PUM1 PUF domain R8-KYC) was 6.06 log2 enrichment (interaction score).
For “GGCUAGAACUAGUGGAUCCCCCGGCGCCCGGCGGCUCGAGCCCGGGUAAGGGUAAAUAGUCUGCAUGCCGCCGGGCGCCAUGCCUGCAGGUCGACUCUAGAAAACAUG”, the binding signal (PUM1 PUF domain R8-KHN) was 2.46 log2 enrichment (interaction score).
“GGCUAGAACUAGUGGAUCCCCCGGCGCCCGGCGGCUCGAGCCCGGGUAAGUGUACAUAGUCUGCAUGCCGCCGGGCGCCAUGCCUGCAGGUCGACUCUAGAAAACAUG” was tested, and the binding signal (PUM1 PUF domain R4-DYV) was 6.74 log2 enrichment (interaction score) and the binding signal (PUM1 PUF domain R4-PFD) was 1.86 log2 enrichment (interaction score).
